Laboratory results: PubChem BioAssay (NCI)
This is part of a sample that, as a whole, favours compounds with a hit. Of some 83,000 tested, about 20% had one in any assay.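 Plates (96-well) were seeded with cells, treated with compound at one concentration, and incubated for 48 hours before percent growth was determined.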 Active and inactive are the calls of the source.

Each compound was assayed on NCI-H322M lung (assay: NCI-60 one-dose screen, 48 h (100 = growth as untreated, 0 = no growth, -100 = all killed)). Conditions: 10 µM unless noted.
Protocol: Growth inhibition of the NCI-H322M human Non-Small Cell Lung tumor cell line is measured as a screen for anti-cancer activity. Cells are grown in 96 well plates and exposed to the test compound for 48 hours. Compounds are tested at a single concentration, which is 10^-5 M for most compounds. The reported endpoint is percent growth (GI% or GIPRCNT), where numbers from 0 - 100% represent growth inhibition, and numbers from -100% - 0 represent cell death. For example, a value of 40 represents 60% growth inhibition. A value of 0 means no net growth occurred over the course of the experiment. A value of -40 indicates 40% of cells at the beginning of the experiment died by the end of the experiment. A value of -100 means all cells are dead at the end of the experiment.
NCI-60 Human Tumor Cell Lines Screen was performed using the standard one-dose NCI protocol, which is described in more detail at https://dtp.cancer.gov/discovery_development/nci-60/default.htm.
Compounds with GIPRCNT values below 10 were considered active. Activity score was based on GIPRCNT using the following formula: […]
Score is 0 for GIPRCNT values of 100 or above, 50 for GIPRCNT values of 0, and 100 for GIPRCNT values of -100.
`CCCCCCNC(=O)Nc1ccc2cc3ccc(NC(=O)NCCCCCC)cc3nc2c1` was tested, and the growth was 22.8% (inactive).
For `O=C(Nc1ccc(-c2ccc3c(c2)NC(=O)/C3=C\c2ccc[nH]2)cc1)NC1CC1`, the growth was 80.2% (inactive).
With `O=C(Cc1ccc(/C=C/C(=O)c2nccs2)cc1)Nc1ccccc1` the growth was 100% (inactive).
For `C=C1C(=O)O[C@H]2[C@H]1CC/C(CNC(=O)CCc1ccc(OC)cc1)=C\CC[C@@]1(C)O[C@@H]21`, the growth was 91.4% (inactive).
For `COc1ccc2c(c1)C(=O)CC(c1ccccc1OC)O2` (stereo not given), the growth was 104% (inactive).
For `CCCCN1C=CCN(CCCC)C1`, the growth was 75% (inactive).
`Cc1c(C(=O)NCCC(=O)NO)sc2ncnc(Nc3ccc(NC(=O)Nc4cccc(C(F)(F)F)c4)cc3)c12` was tested, and the growth was 104% (inactive).
With `c1ccc2c(-c3nccs3)c[nH]c2c1` the growth was 98% (inactive).
`CN1CCN(C(=O)[C@]23CCC(C)(C)C[C@H]2C2=CC[C@@H]4[C@@]5(C)C/C(=C/c6cccnc6)C(=O)C(C)(C)[C@@H]5CC[C@@]4(C)[C@]2(C)CC3)CC1` was tested, and the growth was 96.3% (inactive).
`NC(=NCCCOc1ccc(F)cc1)Nc1ccc(I)cc1` was tested, and the growth was 88% (inactive).
`COc1cc(CC(=O)c2ccc(O)c(OC)c2)ccc1O` was tested, and the growth was 89.6% (inactive).
With `Cc1nn(-c2ccccc2)c(Cl)c1/C=C/C(=O)c1ccc(F)cc1` the growth was 91.2% (inactive).
In the case of `C=C1C(=O)O[C@H]2[C@H]1CC/C(CNC(=O)c1cccc3ccccc13)=C\CC[C@@]1(C)O[C@@H]21`, the growth is reported as 90.5% (inactive).
In the case of `CC[C@]12C=CCN3CC[C@@]4(c5cc(NC(=O)CCC(=O)O[C@H]6CC[C@H]7[C@@H]8CCC9=CC(=O)CC[C@@H]9[C@H]8CC[C@]67C)c(OC)cc5N(C)[C@H]4[C@@](O)(C(=O)OC)[C@@H]1OC(C)=O)[C@@H]32`, the growth is reported as 91.1% (inactive).
`Cc1ccc(CNc2c3ccccc3nc3cc(NC(=O)CCN4CCCC4)ccc23)cc1` was tested, and the growth was 1.8% (active).
`O=C(/C=C/c1ccc(Cl)cc1)c1ccc(NC(=O)N2CCN(c3cc4c(cc3F)c(=O)c(C(=O)O)cn4C3CC3)CC2)cc1` was tested, and the growth was 103% (inactive).
`Cn1nc(CC#N)c2c(=N)n(N)cnc21` was tested, and the growth was 118% (inactive).
For `CC(=O)c1ccc(NS(=O)(=O)c2cccc(C(=O)Nc3ccc(Br)cc3)c2)cc1`, the growth was 89% [25 µM] (inactive).
With `O=C1CC(=O)OC(c2ccc([N+](=O)[O-])cc2)O1` the growth was 51.7% (inactive).
`CN1CCC(=C(c2ccccc2)c2ccccc2)C(c2ccccc2)C1` (stereo not given) was tested, and the growth was 96.7% (inactive).
In the case of `COc1cccc(-c2nc3occn3c2-c2ccnc(NCCCNS(=O)(=O)c3ccc(C(F)(F)F)cc3)n2)c1`, the growth is reported as 99.4% (inactive).
With `COc1cccc(-c2ccc3c(c2)NC(=O)/C3=C\c2ccc[nH]2)c1` the growth was 45.2% (inactive).
For `CCNC(=O)Oc1ccc(/C(=C(\C)c2ccccc2)c2ccc(OCCCN(C)C)cc2)cc1`, the growth was 80.7% (inactive).
With `CCN(CC)CCCC(C)Nc1cc(O)cc2cccnc12` (stereo not given) the growth was 110% (inactive).
`N#CC1C(C#N)C(C(=O)c2ccc(Br)cc2)N2c3ccccc3C=CC12` (stereo not given) was tested, and the growth was 93.4% (inactive).
`O=C(O)c1ccc(-c2nn(-c3ccc(C(F)(F)F)cc3)cc2CNc2ccc(Oc3ccccc3)cc2)cc1` was tested, and the growth was 70.8% (inactive).
With `NCCCCCCNc1cc(-c2cccc(OC(F)(F)F)c2)nc2ccc(N3CCCC3)cc12` the growth was -13.1% (active).
`C#CCNC(=O)[C@H](Cc1ccccc1)NC(=O)[C@]12CC[C@@H](C(=C)C)[C@@H]1[C@H]1CC[C@@H]3[C@@]4(C)CCC(=O)C(C)(C)[C@@H]4CC[C@@]3(C)[C@]1(C)CC2` was tested, and the growth was 69.9% (inactive).
With `CCCCCN1C=C/C(=C\C(=O)N2CCCc3ccccc32)c2ccccc21` the growth was 102% (inactive).
`C=C1C(=O)O[C@H]2[C@H]1CC/C(CNC(=O)/C=C/c1ccccc1)=C\CC[C@@]1(C)O[C@@H]21` was tested, and the growth was 71.9% (inactive).
`CCN(CC)c1ccc(C(=O)c2ccccc2)cc1` was tested, and the growth was 97.9% (inactive).
With `Nc1nc(Nc2ccccc2SSc2ccccc2Nc2nc(N)nc(-c3ccc(C(F)(F)F)cc3)n2)nc(-c2ccc(C(F)(F)F)cc2)n1` the growth was 88.6% (inactive).
With `CCc1c2c(nc3ccc(OCc4ccc(B(O)O)cc4)cc13)-c1cc3c(c(=O)n1C2)COC(=O)[C@]3(O)CC` the growth was 15.7% (inactive).
With `CCN(CC)CC[n+]1cc2cc(OC)c(OC)cc2c2ccc3cc4c(cc3c21)OCO4` the growth was -15.9% (active).
In the case of `O=[N+]([O-])CC(c1ccccc1F)c1c[nH]c2ccccc12` (stereo not given), the growth is reported as 96% (inactive).
`CCOC(=O)/C(C#N)=C1/NNC(=Nc2cccnc2)S1` was tested, and the growth was 105% (inactive).
In the case of `NC(=O)Nc1ccc(-n2cnc3cc(-c4ccc(O)cc4)ccc32)cc1`, the growth is reported as 101% (inactive).
With `CCCCCC(=O)Oc1ccc(/C(=C(/C)Cc2ccc(OC)cc2)c2ccc(OCCCN(C)C)cc2)cc1` the growth was 92.1% (inactive).
With `COc1cc2cc(CN3CCN(c4nccc(-c5ccc6ccccc6c5)n4)CC3)c(=O)[nH]c2cc1OC` the growth was 98.4% (inactive).
`C=C1C(=O)O[C@H]2[C@H]1CC/C(COC(=O)NCC(C)c1ccc(CC(C)C)cc1)=C\CC[C@@]1(C)O[C@@H]21` (stereo not given in full) was tested, and the growth was 87% (inactive).
